From PubChem BioAssay (NCI) come the findings set out here.

Test systems include DU-145 prostate; K-562 leukemia; MALME-3M melanoma; MDA-MB-231 breast; RXF 393 renal; SF-268 CNS; SF-295 CNS; SF-539 CNS; UACC-257 melanoma; M14 melanoma; HCT-15 colon; HT29 colon; SNB-75 CNS; SNB-19 CNS; U251 CNS; PC-3 prostate; SK-MEL-5 melanoma; UACC-62 melanoma; SK-MEL-28 melanoma; LOX IMVI melanoma.
Common to all, as to experiment: NCI-60 one-dose screen, 48 h (100 = growth as untreated, 0 = no growth, -100 = all killed)
Holding throughout (conditions): 10 µM unless noted

The panel holds about 83,000 compounds, 20% with a hit somewhere; the sample as a whole holds those more often.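 Results are percent growth after 48 hours of single-concentration exposure. 100 means growth as in untreated cells, lower positive values show inhibition; negative values down to -100 show cell death.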 Values without a mark were called inactive. Active and inactive are the calls of the source. How the source made its calls: active means growth percent below 10; inactive means the rest.

For the compound `O=C(N/N=C/c1c(Cl)cccc1Cl)c1cccc(Nc2ccnc(C(F)(F)F)c2)c1`, the growth with DU-145 prostate was 120%; in the assay with K-562 leukemia, 104%; in the assay on MALME-3M melanoma, 113%; in the assay with MDA-MB-231 breast it was 76.8%; with RXF 393 renal it was 111%; with SF-268 CNS, 125%. The growth with SF-295 CNS is 90.3%; with SF-539 CNS, 92.9%; in the assay with UACC-257 melanoma, 102%; in the assay with M14 melanoma it was 80.8%; in the assay with HCT-15 colon, 78.5%; in the assay on HT29 colon, 96.7%. For the same compound, the growth in the assay with SNB-75 CNS is 93.7%; in the assay on SNB-19 CNS, 85.7%; with U251 CNS, 89.6%; in the assay on PC-3 prostate, 77%; in the assay on SK-MEL-5 melanoma, 54.6%; in the assay with UACC-62 melanoma it was 72.5%. The growth in the assay on SK-MEL-28 melanoma was 99.3%.
Consider `Cc1nc(-c2ccccc2)sc1CC#N`, for which the growth with DU-145 prostate was 116%; in the assay with K-562 leukemia it was 94.2%; in the assay with MALME-3M melanoma it was 128%; in the assay on MDA-MB-231 breast, 116%; in the assay on RXF 393 renal, 118%; in the assay with SF-268 CNS it was 106%. In addition, the growth was 101% with SF-295 CNS; 111% in the assay with SF-539 CNS; 123% in the assay with UACC-257 melanoma; 125% in the assay on M14 melanoma; 102% with HCT-15 colon; 105% in the assay on HT29 colon. Also, the growth was 113% in the assay with SNB-75 CNS; 103% in the assay on SNB-19 CNS; 100% in the assay with U251 CNS; 107% in the assay with SK-MEL-5 melanoma; 106% in the assay on UACC-62 melanoma; 102% in the assay with LOX IMVI melanoma. For the same compound, the growth with SK-MEL-28 melanoma is 120%.
As to `COc1ncc(-c2ccc3nccc(C#CCCCCC(=O)NO)c3c2)cc1NS(=O)(=O)c1ccc(F)cc1F`, the growth with DU-145 prostate is 12.4%; in the assay with K-562 leukemia it was 17.3%; in the assay with MALME-3M melanoma, -40.5% (active); with MDA-MB-231 breast it was -11.8% (active); in the assay on RXF 393 renal, -56.6% (active); with SF-268 CNS, -11.6% (active). For the same compound, the growth was -9.35% (active) with SF-295 CNS; -45.7% (active) in the assay with SF-539 CNS; -16.4% (active) in the assay on UACC-257 melanoma; -48.7% (active) with M14 melanoma; 24.9% in the assay with HCT-15 colon; 7.04% (active) with HT29 colon. Also, the growth is -15.3% (active) with SNB-75 CNS; 4.98% (active) in the assay on SNB-19 CNS; -14% (active) in the assay with U251 CNS; 7.68% (active) in the assay on PC-3 prostate; -97.3% (active) with SK-MEL-5 melanoma; -37.3% (active) in the assay with UACC-62 melanoma. Besides, the growth in the assay with SK-MEL-28 melanoma is -27.9% (active).
On to `C=C(C)[C@@H]1CC[C@]2(C(=O)NCCCN)CC[C@]3(C)[C@H](CC[C@@H]4[C@@]5(C)CC[C@H](O)C(C)(C)[C@@H]5CC[C@]43C)[C@@H]12`, for which the growth in the assay with DU-145 prostate was -100% [100 µM] (active); in the assay on K-562 leukemia it was 1.1% [100 µM] (active); with MALME-3M melanoma, -18.8% [100 µM] (active); with MDA-MB-231 breast, -47.8% [100 µM] (active); in the assay with RXF 393 renal it was -42.3% [100 µM] (active); in the assay with SF-268 CNS, -16.9% [100 µM] (active). The growth in the assay with SF-295 CNS was -26.4% [100 µM] (active); with SF-539 CNS it was -36.2% [100 µM] (active); in the assay on UACC-257 melanoma, -46.7% [100 µM] (active); in the assay on M14 melanoma it was 5.07% [100 µM] (active); in the assay with HCT-15 colon, -22.1% [100 µM] (active); with HT29 colon, 3.9% [100 µM] (active). The growth is -51.6% [100 µM] (active) in the assay with SNB-75 CNS; -29.5% [100 µM] (active) with SNB-19 CNS; -13.8% [100 µM] (active) with U251 CNS; -23.9% [100 µM] (active) in the assay with SK-MEL-5 melanoma; -22.6% [100 µM] (active) in the assay on UACC-62 melanoma; 1.37% [100 µM] (active) with LOX IMVI melanoma.
Turning to `CCN(CCO)CCC(=O)c1ccc([N+](=O)[O-])cc1`, the growth with DU-145 prostate was 103%; with K-562 leukemia it was 101%; with MALME-3M melanoma, 102%; in the assay with MDA-MB-231 breast, 115%; in the assay with RXF 393 renal it was 106%; with SF-268 CNS, 97%. The growth in the assay on SF-295 CNS is 103%; in the assay on SF-539 CNS, 105%; in the assay with UACC-257 melanoma, 105%; in the assay on M14 melanoma, 106%; in the assay with HCT-15 colon, 101%; with HT29 colon, 105%. Further, the growth was 93.2% in the assay with SNB-75 CNS; 117% in the assay on SNB-19 CNS; 98.1% in the assay on U251 CNS; 100% in the assay with SK-MEL-5 melanoma; 104% in the assay on UACC-62 melanoma; 98.5% in the assay on LOX IMVI melanoma. The growth with SK-MEL-28 melanoma is 117%.
Regarding `Cc1ccc(-c2cn(C/C=C3\C=CN(S(=O)(=O)c4ccccc4)CC3)nn2)cc1`, the growth is 118% in the assay on DU-145 prostate; 89.5% in the assay on K-562 leukemia; 104% with MALME-3M melanoma; 97.5% in the assay on MDA-MB-231 breast; 123% in the assay on RXF 393 renal; 99.3% in the assay on SF-268 CNS. Further, the growth in the assay with SF-295 CNS was 99.3%; in the assay with SF-539 CNS, 100%; in the assay on UACC-257 melanoma, 106%; in the assay on M14 melanoma, 92.5%; in the assay with HCT-15 colon it was 95.6%; with HT29 colon, 124%. The growth was 82.1% in the assay with SNB-75 CNS; 93% in the assay on SNB-19 CNS; 108% with U251 CNS; 97% with SK-MEL-5 melanoma; 64% in the assay on UACC-62 melanoma; 97.8% in the assay on LOX IMVI melanoma. Besides, the growth with SK-MEL-28 melanoma was 101%.
For the compound `CC(C)c1ccc(/C=N/N=C(N)N)cc1`, the growth with DU-145 prostate is 98.9%; with K-562 leukemia it was 19.9%; with MALME-3M melanoma it was 88.4%; with MDA-MB-231 breast, 89.3%; in the assay with RXF 393 renal, 89.4%; in the assay on SF-268 CNS, 88.5%. For the same compound, the growth in the assay on SF-295 CNS was 67%; in the assay on SF-539 CNS it was 91.8%; in the assay on UACC-257 melanoma, 77%; with M14 melanoma it was 84.9%; with HCT-15 colon it was 89.6%; in the assay with HT29 colon, 70.6%. Further, the growth in the assay with SNB-75 CNS is 76.9%; in the assay with SNB-19 CNS, 97.1%; with U251 CNS, 89.7%; in the assay with SK-MEL-5 melanoma, 91.7%; in the assay on UACC-62 melanoma it was 95.8%; with SK-MEL-28 melanoma, 85.9%.
